Measured values taken from PubChem BioAssay (NCI).
Values joined by “and” are separate entries in the source; they are usually repeats but may differ in a detail not shown here. Equal entries are not always repeated. About 79,000 compounds went through this panel and 15% of them were active in at least one assay; those are over-represented in the sample as a whole. More than one record can exist for a structure, and the calls need not agree. Active and inactive are the calls of the source. Cut-off read from the data, not from the text of the source: active = growth inhibition above about 70%; inactive = the rest. *1 amine or outer side, *2 acyl side, *3 side chain or, on linkers, in order; H or OH if unused. Where a SMILES comes first, the peptide text is derived from it. Bridges are numbered along the chain shown (N, C = ends). Roman numbers before positions name the chains, in order. [ ]: non-standard residue; d: D form. Actinocin(9to1) = Cc1c2oc3c(C)ccc(C(=O)[*:1])c3nc-2c(C(=O)[*:2])c(N)c1=O; NMeY = CN[CH](Cc1ccc(O)cc1)C(=O)O; Sar = CNCC(=O)O

How the values were obtained:
[1] = NCI Yeast Anticancer Drug Screen. Data for the rad50 strain (AID 155);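 note: 0% = growth of vehicle-only cultures of the same strain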; conditions: S. cerevisiae rad50 strain growth inhibition; at 50.0 µM; stronger effect = higher value
In short: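 Cells are treated with compound, grown, and their growth is then scored against vehicle-only cultures of the same repair-deficient yeast strain.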

[2] = NCI Yeast Anticancer Drug Screen. Data for the mec2-1 strain (AID 157); conditions: S. cerevisiae mec2-1 strain, at 50.0 µM, stronger effect = higher value
In short: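 Compounds were applied to mec2-1 yeast cells. Their growth was then compared with that of vehicle-treated cultures to give growth inhibition.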

[3] = NCI Yeast Anticancer Drug Screen. Data for the sgs1 mgt1 strain (AID 161);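 note: 0% = growth of cultures given vehicle only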; conditions: S. cerevisiae sgs1 mgt1 strain, at 50.0 µM, stronger effect = higher value
In short: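 Percent growth inhibition was derived by comparing compound-exposed mutant yeast with vehicle-exposed cultures. The strain carries alterations in DNA damage repair.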

[4] = NCI Yeast Anticancer Drug Screen. Data for the cln2 rad14 strain (AID 165);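 note: 0% = growth equal to vehicle treated cultures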; conditions: S. cerevisiae cln2 rad14 strain, at 50.0 µM, stronger effect = higher value
In short: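 Strain: cln2 rad14 yeast, altered in cell cycle control and DNA damage repair. Read-out: growth inhibition vs vehicle.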

[5] = NCI Yeast Anticancer Drug Screen. Data for the bub3 strain (AID 167); conditions: S. cerevisiae bub3 mutant strain, at 50.0 µM, stronger effect = higher value
In short: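 Part of a panel of yeast mutants defective in DNA damage repair or cell cycle regulation. Each strain is grown with compound, and inhibition is calculated relative to solvent-treated cultures.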

[6] = NCI Yeast Anticancer Drug Screen. Data for the mlh1 rad18 strain (AID 175); conditions: S. cerevisiae mlh1 rad18 strain growth inhibition; at 50.0 µM; stronger effect = higher value
In short: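 A repair-deficient yeast strain is exposed to test compound, and growth is scored relative to vehicle-treated controls.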

SMILES	growth inhibition [1]	growth inhibition [2]	growth inhibition [3]	growth inhibition [4]	growth inhibition [5]	growth inhibition [6]
OCCCc1ccncc1	-6.05% (inactive) and -8.55% (inactive)	-4.65% (inactive) and -4.7% (inactive)	2.9% (inactive) and 4.75% (inactive)	8.7% (inactive) and -7.9% (inactive)	3.25% (inactive) and -0.55% (inactive)	12.2% (inactive) and 7.85% (inactive)
CCC(N)C(=O)O (stereo unspecified)	-0.4% (inactive) and 5.25% (inactive)	-31.6% (inactive) and 6.85% (inactive)	1.75% (inactive) and -11.3% (inactive)	8.55% (inactive) and 9.4% (inactive)	-9.75% (inactive) and -14.9% (inactive)	-10.8% (inactive) and -0.8% (inactive)
C/C=C(\Br)C(=O)O	-8.1% (inactive) and 24.1% (inactive)	-10.7% (inactive) and -5.4% (inactive)	1.7% (inactive) and 0.25% (inactive)	-10.1% (inactive) and -19.2% (inactive)	-15.1% (inactive) and 5.8% (inactive)	9.25% (inactive) and 12.8% (inactive)
CC(=O)OCC(OC(C)=O)C(OC(C)=O)C(OC(C)=O)C(COC(=O)c1ccccc1)OC(=O)c1ccccc1 (stereo unspecified)	4.35% (inactive) and 18.9% (inactive)	-3.75% (inactive) and 5.75% (inactive)	-10.6% (inactive) and -4.1% (inactive)	-21.1% (inactive) and 3.7% (inactive)	4.35% (inactive) and -0.35% (inactive)	2.15% (inactive) and 10.3% (inactive)
OC1C2COC(O2)C(O)C1O (stereo unspecified)	-0.4% (inactive) and -29.9% (inactive)	-5.45% (inactive) and -7.65% (inactive)	7.4% (inactive) and -6.7% (inactive)	-16.2% (inactive) and -35% (inactive)	-1.5% (inactive) and 5.9% (inactive)	7.05% (inactive) and -18.7% (inactive)
O=C(O)/C=C(\F)C(=O)O	-9.8% (inactive) and 14.7% (inactive)	-14.2% (inactive) and 7.95% (inactive)	-3.05% (inactive) and 10.9% (inactive)	-1.6% (inactive) and -9.15% (inactive)	3.65% (inactive) and -20.8% (inactive)	0.7% (inactive) and 11.6% (inactive)
COC12C=CC(CC1)C(C)(C)C2O (stereo unspecified)	7.6% (inactive) and 0.25% (inactive)	-0.75% (inactive) and -7.75% (inactive)	-1.55% (inactive) and -2.25% (inactive)	-11% (inactive) and -14.2% (inactive)	7.85% (inactive) and 14.7% (inactive)	4.25% (inactive) and 1.9% (inactive)
COC(=O)/C(Cc1cccc(OC(C)=O)c1C(=O)OC)=N/O	-8.8% (inactive) and 2.95% (inactive)	16.2% (inactive) and 12.4% (inactive)	9.25% (inactive) and -3.7% (inactive)	-10.5% (inactive) and -99.8% (inactive)	-8.75% (inactive) and 12.7% (inactive)	-13.2% (inactive) and 3.55% (inactive)
O=CC(O)C(O)C(OC1OC(CO)C(O)C(O)C1O)C(O)CO (stereo unspecified) (tested in a mixture with another compound)	89.5% (active) and 38% (inactive)	96.5% (active) and 36.4% (inactive)	94.3% (active) and 55.4% (inactive)	93.8% (active) and 78.4% (active)	98.2% (active) and 80.7% (active)	95.3% (active) and 49.9% (inactive)
O=C(O)C1OC1C(=O)O (stereo unspecified)	-24.1% (inactive) and -0.45% (inactive)	-30.2% (inactive) and -4.6% (inactive)	-23.9% (inactive) and -5.4% (inactive)	-39.7% (inactive) and -23.8% (inactive)	-21.5% (inactive) and -5.95% (inactive)	-10.4% (inactive) and 13.7% (inactive)
Cc1c2oc3c(C)ccc(C(=O)NC4C(=O)NC(C(C)C)C(=O)N5CCCC5C(=O)N(C)CC(=O)N(C)C(Cc5ccc(O)cc5)C(=O)OC4C)c3nc-2c(C(=O)NC2C(=O)NC(C(C)C)C(=O)N3CCCC3C(=O)N(C)CC(=O)N(C)C(Cc3ccc(O)cc3)C(=O)OC2C)c(N)c1=O (stereo unspecified) (I: TVP[Sar][NMeY] / II: TVP[Sar][NMeY]; ester I:1-I:C, II:1-II:C; linker I:N-II:N via Actinocin(9to1); configuration not given here)	-11.3% (inactive) and -12.8% (inactive)	0.3% (inactive) and 1.3% (inactive)	-3.65% (inactive) and -1.8% (inactive)	4.7% (inactive) and 26.5% (inactive)	-8.7% (inactive) and 0.35% (inactive)	-25.1% (inactive) and -32.2% (inactive)
O=c1c([N+](=O)[O-])c[nH]c2cc(Cl)ccc12	-38.3% (inactive) and 6.4% (inactive)	2.25% (inactive) and -2.2% (inactive)	-19.2% (inactive) and 8.3% (inactive)	0.25% (inactive) and 35.5% (inactive)	-6% (inactive) and 11.6% (inactive)	-33.7% (inactive) and 15.8% (inactive)
O=C1NC(=O)C(=Nc2c(O)[nH]c(=O)[nH]c2=O)C(=O)N1	2.65% (inactive) and -11% (inactive)	-11.9% (inactive) and -14.3% (inactive)	2.3% (inactive) and -10.6% (inactive)	-25.2% (inactive) and -31.8% (inactive)	1.1% (inactive) and 16.6% (inactive)	12.1% (inactive) and -13.1% (inactive)
O=c1[nH]c2[nH]c(=S)[nH]c(=S)c2[nH]1	-19.7% (inactive) and 13.8% (inactive)	8.45% (inactive) and -2.5% (inactive)	-17.5% (inactive) and -4.85% (inactive)	13.8% (inactive) and -41.7% (inactive)	-24.7% (inactive) and -10.8% (inactive)	-20.1% (inactive) and -0.3% (inactive)
O=C(O)c1cc([N+](=O)[O-])c2c(c1)P(=O)(O)c1cc(C(=O)O)cc([N+](=O)[O-])c1O2	19.9% (inactive) and 10.8% (inactive)	-1.35% (inactive) and 3.05% (inactive)	7.65% (inactive) and 4.55% (inactive)	5.9% (inactive) and 4.05% (inactive)	-0.6% (inactive) and -2.1% (inactive)	13.7% (inactive) and 7.85% (inactive)
CCC(C)NC(=O)C1C2CC3OC(=O)C1C3C2 (stereo unspecified)	9.85% (inactive) and -12.7% (inactive)	-4.55% (inactive) and 5.6% (inactive)	-2.75% (inactive) and -18.9% (inactive)	-42.8% (inactive) and -40.3% (inactive)	-9.5% (inactive) and -6.5% (inactive)	3.1% (inactive) and -5.65% (inactive)
Nc1ncnc2c1ncn2C1(CO)OC(CO)C(O)C1O (stereo unspecified)	13.7% (inactive) and 3.2% (inactive)	-9.1% (inactive) and -6.15% (inactive)	-13.9% (inactive) and -0.2% (inactive)	-0.65% (inactive) and -23.2% (inactive)	5% (inactive) and 19.4% (inactive)	11.2% (inactive) and -1.25% (inactive)
CCCCCCC1OCC(COC)O1 (stereo unspecified)	5.25% (inactive) and 2.25% (inactive)	-3.1% (inactive) and -10.5% (inactive)	-1.9% (inactive) and -11.1% (inactive)	-4.55% (inactive) and 6% (inactive)	0.5% (inactive) and -2.35% (inactive)	-2.45% (inactive) and -10.2% (inactive)
CCOc1ccc(C(C)=O)cc1	10.7% (inactive) and -0.6% (inactive)	5.25% (inactive) and 3.75% (inactive)	5.85% (inactive) and 3.85% (inactive)	10.9% (inactive) and 1.45% (inactive)	5.5% (inactive) and 3.65% (inactive)	-2.05% (inactive) and -7.45% (inactive)
O=C(NNC(=S)NC1OC(CO)C(O)C(O)C1O)c1cccc(C(=O)NNC(=S)NC2OC(CO)C(O)C(O)C2O)n1 (stereo unspecified)	1.45% (inactive)	19.9% (inactive) and -22.6% (inactive)	31.4% (inactive) and 25.2% (inactive)	21.4% (inactive) and 7.8% (inactive)	17.1% (inactive) and 8.4% (inactive)	27.4% (inactive) and 14.9% (inactive)
NC(C(=O)O)C(O)C(=O)O (stereo unspecified)	-14% (inactive) and 2.7% (inactive)	5.85% (inactive) and 8.65% (inactive)	2.85% (inactive) and -6.75% (inactive)	10.4% (inactive) and -5.6% (inactive)	-5.75% (inactive) and 4.05% (inactive)	0.55% (inactive) and -7.3% (inactive)
